Compounds with a hit are over-represented: about 4.5% of the library has one in this group of screens.
Gli-Sufu antag – antagonists of Gli-Sufu signaling. 340,000 tested, 0.74% active. Sufu-KO-LIGHT fibroblasts, Gli luciferase reporter luminescence. inhibition, % at 5 µM;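 active = inhibition above about 55%, limit read from the data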;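 also: 0% = DMSO-treated cells and 100% = wells with medium but no cells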
Jurkat NFkB inh – lowers PMA/ionomycin-induced NF-kB signal in Jurkat cells; PMA/ionomycin-induced NF-kB luciferase reporter, luminescence; inhibition, % at 4 µM; 330,000 tested, 0.53% active; AID 435003; in the data active = inhibition above about 50%
CSC inhib – cancer stem cell inhibition; 300,000 tested, 1.1% active; AID 2717; inhibition, % at 7.5 µM; cancer stem cell-like cells viability, luminescence; in the data active = inhibition above about 75%; tested in HMLE shEcad cells
Mdm2 MdmX PPI – disrupts the human Mdm2-MdmX interaction. SaOS-2 split-luciferase Mdm2/MdmX complementation, luminescence. inhibition, % at 8 µM. 330,000 tested, 3% active. AID 485346;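 active = inhibition of at least 50% at 8 µM in the primary screen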
Target sequence (O15151 whole entry, looked up): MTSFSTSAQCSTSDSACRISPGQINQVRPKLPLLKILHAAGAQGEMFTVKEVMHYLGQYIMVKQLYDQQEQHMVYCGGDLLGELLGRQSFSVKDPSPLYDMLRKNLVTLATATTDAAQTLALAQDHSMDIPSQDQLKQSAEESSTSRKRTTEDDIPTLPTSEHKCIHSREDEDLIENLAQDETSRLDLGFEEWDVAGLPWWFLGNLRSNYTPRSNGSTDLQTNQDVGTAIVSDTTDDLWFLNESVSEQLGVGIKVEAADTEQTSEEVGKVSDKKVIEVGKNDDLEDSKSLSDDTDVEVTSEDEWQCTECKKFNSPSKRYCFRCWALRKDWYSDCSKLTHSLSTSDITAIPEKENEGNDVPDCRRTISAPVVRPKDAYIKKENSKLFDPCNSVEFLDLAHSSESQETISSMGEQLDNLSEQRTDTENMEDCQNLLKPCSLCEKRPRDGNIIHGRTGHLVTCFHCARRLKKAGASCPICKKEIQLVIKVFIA
Target sequence (Q00987 whole entry, looked up): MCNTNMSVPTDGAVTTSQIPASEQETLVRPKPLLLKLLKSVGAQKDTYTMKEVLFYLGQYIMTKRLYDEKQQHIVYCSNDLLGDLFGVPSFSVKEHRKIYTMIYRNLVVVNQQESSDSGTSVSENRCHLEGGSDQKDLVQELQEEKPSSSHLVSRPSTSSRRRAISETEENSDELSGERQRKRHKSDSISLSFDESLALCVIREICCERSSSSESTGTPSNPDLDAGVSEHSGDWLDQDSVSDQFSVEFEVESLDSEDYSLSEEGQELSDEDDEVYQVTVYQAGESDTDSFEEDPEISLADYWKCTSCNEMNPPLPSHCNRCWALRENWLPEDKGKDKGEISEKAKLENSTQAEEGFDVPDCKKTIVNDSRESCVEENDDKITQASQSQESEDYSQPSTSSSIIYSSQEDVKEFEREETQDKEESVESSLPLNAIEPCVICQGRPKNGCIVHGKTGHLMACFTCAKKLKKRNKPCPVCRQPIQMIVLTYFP
697 NFkB inh – inhibitors of the PMA/ionomycin-induced NF-kB reporter in 697 B cells; 697 B-cell NF-kB luciferase reporter, 16 h; inhibition, % at 4 µM; 330,000 tested, 0.33% active; AID 435022; in the data active = inhibition above about 35%
Beta cell apopt – beta cell apoptosis inhibition; INS-1E cytokine-induced death, ATP luminescence, 48 h; percent of positive-control rescue, neutral wells zero; protection from apoptosis, % (test concentration not listed); 300,000 tested, 0.8% active;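 active = Every replicate reaches about 75%, or at least half do and their mean reaches it too, limit read from the data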;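 also: 0% = cytokine-treated negative control wells and 100% = positive control rescue; higher means more ATP so stronger rescue from cytokine killing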
Mdm2 MdmX conf – human Mdm2/MdmX binding inhibition, confirmed | AID 489028 | inhibition, % at 8 µM | shares compounds with Mdm2 MdmX PPI | luminescent assay | 10,000 tested, 55% active; in the data active = inhibition above about 40%
FLuc counter – inhibits full-length luciferase, flagging false Mdm2/MdmX hits | inhibition, % at 8 µM | 6,200 tested, 77% active | shares compounds with Mdm2 MdmX PPI | SaOS-2 full-length luciferase counterscreen, luminescence;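 active = mean inhibition at 8 µM reaching about 37%, which flags the compound as non-specific, limit read from the data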;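 also: p53-null SaOS-2 cells with luciferase driven by a doxycycline-inducible promoter; compound on cells about two nights before reading with doxycycline added after day one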
An asterisk follows results filed as active; ? = inconclusive; / = no result given.

SMILES | Gli-Sufu antag | Jurkat NFkB inh | CSC inhib | Mdm2 MdmX PPI | 697 NFkB inh | Beta cell apopt | Mdm2 MdmX conf | FLuc counter
CC(C)OC(=O)c1cc2c(ccn2C)n1CC(=O)N(Cc1ccccc1)c1ccc(F)cc1 | 1 | 8 | 26 | 79* | -7 | 34 | 56* | 76*
O=C(Nc1ccccc1)OCCc1ccccn1 | -68 | / | / | / | / | / | / | /
COc1cc(-c2noc(C)c2C#Cc2ccc(N)cc2)cc(OC)c1OC | 36 | 49 | 108* | 89* | 1 | 25 | 70* | 89*
Clc1ccc(-n2nnnc2Sc2ncnc3sccc23)cc1 | 3 | 18 | -15 | 90* | -55 | -16 | 74* | 43*
COC(=O)C1=C(C)N(Cc2ccccc2)C(=NCc2ccc(OC)cc2)N[C@H]1c1ccccc1 | 29 | 3 | 12 | 65* | 8 | 4 | 25 | /
O=C(Nc1cccc(Cl)c1)c1ccc(NCCCN2CCOCC2)c([N+](=O)[O-])c1 | -1 | -13 | / | 30 | 10 | 0 | / | /
COc1ccc(-c2cc(-c3cccs3)c(C#N)c(SCC(=O)NCc3ccco3)n2)cc1 | 7 | 48 | -8 | 56* | -90 | -2 | 70* | 52*
CC(C)CC(=O)N1CCN(C(=O)c2ccc(-c3ccccc3)cc2)CC1 | -8 | 15 | -4 | 9 | -4 | 2 | / | /
COc1ccc(N=CC2=C(Nc3ccc(OC)cc3)c3c(C)nn(-c4ccccn4)c3CC2)cc1 | / | 21 | / | 90* | -39 | 110* | 72* | 22
CC[C@]1(c2ccccc2)C(=O)N(C(=O)OC)N1C(=O)OC | -1 | 10 | 1 | 33 | 2 | -17 | / | /
N#Cc1ccsc1NC(=O)COC(=O)C1=NNC(=O)CC1 | / | -17 | / | -24 | 8 | 1 | / | /
Cc1cc(C(=O)CN2C(=O)C(=O)N(Cc3ccccc3)C2=O)c(C)n1CC1COc2ccccc2O1 (stereo not given) | 18 | 24 | -5 | 21 | -9 | 2 | / | /
Cc1ccc(C(C)C)cc1OCC(=O)Nc1nnc(C2CC2)s1 | 1 | -9 | / | 88* | -188 | 8 | 65* | 33
COc1ccc(CNC(=O)COC(=O)[C@@H]2CCCN2C(=O)c2cccs2)cc1 | 1 | 4 | -13 | -1 | -18 | -2 | / | /
O=C(NCCc1ccccc1)C1CCC(Cn2c(=O)c3ccccc3n(Cc3cccc(Cl)c3)c2=O)CC1 (stereo not given) | -6 | 13 | 0 | 54* | 11 | 14 | 0 | /
COc1ccc(/C=N/NC(=O)CSCC(=O)Nc2ccccc2)cc1 | -8 | 11 | -9 | -2 | -18 | -6 | / | /
O=C(Cc1ccccc1[N+](=O)[O-])NCC(=O)c1ccc2c(c1)OCO2 | -29 | / | / | / | / | / | / | /
CN(CC(=O)Nc1ccccc1Cl)C(=O)C1CCN(C(=O)c2ccc(F)cc2)CC1 | -9 | -18 | 6 | 0 | 8 | -2 | / | /
Cc1ccc(/C=N/N2C(=S)SC(C)(C)C2N(O)C(=O)Nc2ccc([N+](=O)[O-])cc2)cc1 (stereo not given) | -17 | -2 | 35 | 67* | 7 | 11 | 25 | /
COc1ccc(-c2nnn(CC(=O)N(Cc3ccc(F)cc3)C(C(=O)NC3CCCC3)c3ccc(F)cc3)n2)cc1 (stereo not given) | -70 | 17 | -5 | 75* | 19 | 15 | 19 | /
O=C(O)c1ncc(-c2ccccc2)cn1 | 3 | -5 | -19 | 0 | -7 | -8 | / | /
O=C(NCCn1cccn1)C1CCC(=O)N(CCc2ccc(Cl)cc2)C1 (stereo not given) | -4 | -8 | / | 14 | -6 | / | / | /
O=S(=O)(Nc1cccc2cccnc12)c1ccc(S(=O)(=O)N2CCCC2)cc1 | 20 | -14 | 45 | 83* | 8 | 53 | 53* | 37*
COc1ccc(Cl)cc1C(=O)Nc1ccc(NC(C)=O)cc1 | 7 | -5 | 8 | 1 | 3 | 1 | / | /
CCCCN1C2CCCC1CC(NC(=O)c1cccc(OC)c1)C2 (stereo not given) | -9 | 4 | -11 | 16 | 8 | 3 | / | /
SMILES | Gli-Sufu antag | Jurkat NFkB inh | CSC inhib | Mdm2 MdmX PPI | 697 NFkB inh | Beta cell apopt | Mdm2 MdmX conf | FLuc counter
CC(C)Cc1ccc(C(=O)NCCOc2ccccc2)o1 | -55 | -124 | -12 | -54 | -147 | 2 | / | /
CCOc1ccccc1NC(=O)COC(=O)C12CC3CC(CC(O)(C3)C1)C2 | -9 | 0 | / | 12 | 10 | / | / | /
Cc1ccc(S(=O)(=O)Nc2ccc(NC(=O)Nc3cccc(C(F)(F)F)c3)cc2)cc1 | -1 | 4 | 96* | 85* | -12 | 96* | 46* | 77*
CCCN(CC(=O)Nc1ccccc1C)C(=O)CCl | -1 | 29 | -2 | 95* | -13 | -4 | 97* | 49*
Cc1cc(NC(=O)Nc2ccccc2[N+](=O)[O-])n(C)n1 | 3 | 1 | -3 | -20 | 14 | -1 | / | /
CC1CCCC(NCC(O)COC(c2ccc(F)cc2)c2ccc(F)cc2)C1C (stereo not given) | 26 | -4 | 80* | 98* | -6 | 44 | 78* | 49*
O=C(Nc1cccc(Cl)c1Cl)c1snnc1-c1ccccc1 | 4 | 13 | -10 | -9 | 12 | 4 | / | /
CCN(CC)c1ccc(C(=C2C=CC(=[N+](CC)CC)C=C2)c2ccc(S(=O)(=O)O)cc2S(=O)(=O)[O-])cc1 | 26 | / | / | / | / | / | / | /
C/C(=N\NC(N)=S)c1ccccc1 | 2 | -2 | -5 | -24 | -7 | -7 | / | /
O=c1[nH]c2ccccc2c2oc(CCl)nc12 | 6 | 9 | 4 | 78* | -9 | -5 | 52* | 54*
Cc1cccc(N(C(=O)CNC(=O)c2cccs2)C(C(=O)NC2CCCC2)c2ccncc2)c1 (stereo not given) | -7 | 23 | / | 8 | 8 | -3 | / | /
Cc1cccn2c(=O)c(C=NCCO)c(Nc3ccc(Cl)cc3)nc12 | / | -9 | 14 | 53* | 1 | -5 | -4 | /
Cc1cccc(OCCn2c(-c3ccco3)nc3ccccc32)c1 | -11 | -21 | 10 | -13 | -51 | -6 | / | /
CCn1c(=O)cc(SCC(=O)N2CCN(c3ccccn3)CC2)c2ccccc21 | 27 | / | / | / | / | / | / | /
Cc1ccccc1Nc1c(-c2ccccn2)nc2ccccn12 | -3 | -3 | 37 | 65* | -6 | 17 | 46* | 52*
C#CCOCCOCCOCCNc1nc(N2CCN(C(=O)[C@H]([C@@H](C)CC)n3cc(CCCN=C(N)N)nn3)CC2)nc(N2CCN(C(=O)[C@H]([C@@H](C)CC)n3cc(CCC(=O)O)nn3)CC2)n1 | 2 | / | / | / | / | / | / | /
COc1ccc(C)cc1NC(=O)c1ccccc1NS(=O)(=O)c1ccc(Cl)s1 | 22 | 10 | ? | 89* | -23 | 36 | 79* | 32
CCOC(=O)c1[nH]c(C)c(C(=O)Nc2ccc(C)c(Cl)c2)c1C | -9 | -12 | -8 | 35 | 5 | 7 | / | /
C=C(C(=O)c1ccccc1)C(CC(=O)c1ccccc1)c1ccccc1 (stereo not given) | 23 | 14 | ? | 101* | -49 | -27 | 99* | 55*
Nc1nsc2ccccc12 | 15 | -1 | -8 | 61* | -6 | -11 | 26 | /
O=C(Cc1ccccc1)Nc1ccc(NC(=O)c2ccco2)cc1Cl | -18 | -7 | 15 | 30 | 9 | -3 | / | /
